Assay results from PubChem BioAssay AID889 (National Center for Advancing Translational Sciences (NCATS), 2007).
Screen size: about 75,000 compounds; about 15 (0.02%) were called active. Another 3% or so got no clear call; they are omitted. The call rests on the fitted dose curve; in most records, active means well fitted inhibition curve with a large enough effect in the main read-out, with a control signal flat (not every such curve was filed as active); inconclusive means small, poorly fitted or top-dose-only effect, or a change in a side signal; inactive means flat fitted curve, though single readings scatter. The sample as a whole holds a higher share of actives than the screen did. Square brackets hold non-standard residues; d marks the D form. Side chains are listed from the residue outwards. Peptide text beside a SMILES is read from it. * marks the point of attachment. X1 = CCC(C)C(N)C1=NC(C(=O)*)CS1; Orn = NCCC[CH](N)C(=O)O

molecular target: Caspase-7 (Homo sapiens) (UniProt P55210); experiment: qHTS Assay for Allosteric/Competitive Inhibitors of Caspase-7; settings: recombinant caspase-7, Ac-DEVD-AFC fluorescence rate; series mostly up to 57.5 µM; further: % of control where 0% means no effect
Excerpt: NIH Molecular Libraries Screening Centers Network [MLSCN]
NIH Chemical Genomics Center [NCGC]
PI Name: Dr. James Wells,
Dr. Enrique Perez-Paya, Dr.Janice Williams, Dr. Dennis Wolan, a person
The caspases (Cysteine Aspartyl Protease) comprise a related family of 14 dimeric proteases that are critical mediators of apoptosis (programmed cell death) and inflammation. The caspases represent an important class of drug targets for stroke, ischemia, cancer and inflammatory diseases. […] One goal of this project was to identify compounds that act as allosteric inhibitors via stabilizing the procaspase form of the enzyme. Previous work in Well's laboratory has shown that such allosteric inhibitors can be identified and these act by binding at the dimer interface of enzyme (Hardy, Lam et al., 2004).
The biochemical assay was configured using purified caspase 7 at a high enzyme concentration to promote formation of the homodimers and thus facilitate the identification of allosteric inhibitors. The overall goal was to identify reversible inhibitors with better drug-like properties than the currently available set of aspartyl-containing peptidomimetics that covalently bind the active site. Caspase 7 was assayed using the profluorescent substrate Ac-DEVD-AFC. After initiation of the assay with substrate the plates were rapidly read using an automated robotic system (Kalypsys, Inc.) to maintain consistent timing. A kinetic mode of detection was used where the initial rate was collected (estimated final product formation was ~10%). Compounds were screened as a concentration-titration series that ranged from 57 uM to 0.7 nM. Below is the protocol used for caspase 7.
NCGC Assay Protocol Summary:
Caspase 7 was prepared in buffer (50 mM HEPES pH 7.5, 50 mM KCl, 200 mM NaCl, 10 mM DTT, 0.1% CHAPS) at a concentration of 66.6 nM and 3 uL was dispensed to all wells using black solid Kalypsys 1536-well plates. 20 nL of DMSO containing compounds was added using a pin-tool (Kalypsys Inc.) to columns 5-48. Then 20 nL of DMSO solution from a control plate was added to columns 1-4. Controls were: Column 1, 16 point titration with each concentration in duplicate (1:1 dilutions in DMSO; final starting concentration was 57 uM) of the caspase 7 inhibitor Ac-DEVD-CHO (Alexis Biochemicals); Column 2, a 16 point titration with each concentration in duplicate of the free AFC fluorophore prepared in DMSO (Alexis Biochemicals), final starting was 40 uM; Column 3 neutral (DMSO only) control; Column 4: DMSO alone, to serve as a negative control (no substrate was added). Then 1 uL of 20 uM the substrate Ac-DEVD-AFC (Alexis Biochemicals) prepared in the same buffer was dispensed to all wells except columns 2 and 4 and the plates were immediately transferred (< 1 min) to the Viewlux. The plates were then exposed using 405 nm excitation/520 nm emission filters for 4 sec and read at 20 sec intervals for 3 min. Final enzyme concentration was 50 nM and the final substrate concentration was 5 uM.
Concentration-response curves were fitted to the data calculated from slope of the linear regression of fluorescent intensity versus time (the rate). The concentration-effect curves were then classified based on curve quality (r2), response magnitude and degree of measured activity. […] Inconclusive compounds had appreciable concentration-dependent effects on both the measured rate and the interpolated basal fluorescence intensity at the start of the reaction but where the basal fluorescent intensity was marginal (e.g. < 10-fold). Inconclusive compounds also encompass highly fluorescent compounds (>100-fold increases in fluorescent intensities values relative to controls) where artificial concentration-dependent decreases in the rate occurred at high compound concentrations due to fluorescent interferences.
Keywords: Caspase 7, proteases, profluorescent, MLSMR, MLSCN, NIH Roadmap, qHTS, NCGC

Sequence of Caspase-7 (Homo sapiens) (P55210 24-198 limits assumed): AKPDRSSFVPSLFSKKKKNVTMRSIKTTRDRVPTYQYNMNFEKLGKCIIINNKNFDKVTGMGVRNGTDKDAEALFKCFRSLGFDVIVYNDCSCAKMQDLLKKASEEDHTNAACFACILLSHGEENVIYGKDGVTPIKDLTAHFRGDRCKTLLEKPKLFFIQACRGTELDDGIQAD
Sequence of Caspase-7 (Homo sapiens) (P55210 207-303 limits assumed): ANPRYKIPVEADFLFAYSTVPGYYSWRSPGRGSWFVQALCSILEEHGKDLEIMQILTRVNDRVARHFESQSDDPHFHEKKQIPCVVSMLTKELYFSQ

Activity change, negative = inhibition, inactive:
CCOC(=O)c1c(-n2cnnn2)sc(C)c1C
CCN(c1ccccc1)S(=O)(=O)c1cccc(C(=O)O)c1
CC(=O)c1c(C)n(-c2ccc(N(C)C)cc2)c2ccc(OCC(N)=O)cc12
CC(C)C1=CC2=CC[C@@H]3[C@](C)(CO)CCC[C@]3(C)C2CC1 (stereo partly drawn)
CCCCCNC(=O)Cc1ccc(OC)cc1
C=C(C)C1CC=C(CO)CC1 (stereo not drawn)
COc1ccc(-c2cc(C(=O)NC(C(=O)O)C(C)C)c(C)o2)cc1OC (stereo not drawn)
C=CC(=O)c1ccc2ccccc2c1
O=C1OC(C(O)CO)C(O)=C1O (stereo not drawn)
C=C[C@](C)(O)CCC1C(=C)CCC2[C@@](C)(CO)CCC[C@@]12C (stereo partly drawn)
Clc1ccc(C=NC23CN4CN(CN(C4)C2)C3)cc1
FC(F)(F)c1ccc(CN2C[C@@H]3C(c4ccccc4)C4(c5ccccc5)CC3(C4)[C@H]2c2ccccc2)cc1 (stereo partly drawn)
COc1cccc(OC)c1C(=O)Nc1nnc(C(C)C)s1
COC(=O)[C@@H]1C[C@H]2CC[C@H](O)C[C@H]2N1Cc1ccc(N2CCN(C)CC2)cc1
O=C(O)c1ccc(Cl)c(S(=O)(=O)Nc2ccccc2Cl)c1
CCC(C)(C)n1nnnc1C(c1cccs1)N1CCN(Cc2ccccc2)CC1 (stereo not drawn)
CC(=O)OC(C(=O)NC1CCCCC1)c1ccccc1 (stereo not drawn)
COc1cc(=O)[nH]c(=O)n1C(=O)Cc1ccccc1
CNc1ncnc2ccc(-c3cccc(NS(C)(=O)=O)c3)cc12
CC(C)=CCC/C(C)=C/CO/N=C1/C[C@@H](O)[C@@H](O)[C@@H]2[C@@H]3C(=O)N(C(C)(C)C)C(=O)[C@H]3CC[C@H]12 0.517% [at 11.5 µM]
Cn1c(Cc2csc(N)n2)nnc1SC/C=C/c1ccccc1
Cc1nc2cc(-c3ccc(F)cc3)nn2c(N2CCOCC2)c1C
CC(C)(C)c1ccc(NC(=O)NCc2ccco2)cc1
COc1c(C(C)C)oc2cc3oc(=O)ccc3cc12
O=C1CSC(c2cccc(F)c2)N1c1ccccc1F (stereo not drawn)
COc1ccc(S(=O)(=O)Nc2c(C)n(C)n(-c3ccccc3)c2=O)cc1
COC(=O)C1=C(N)Oc2cc(C)oc(=O)c2C1c1cccnc1 (stereo not drawn)
CCC(C)C(N)C1=NC(C(=O)NC(CC(C)C)C(=O)NC(CCC(=O)O)C(=O)NC(C(=O)NCCCCC2NC(=O)C(CC(N)=O)NC(=O)C(CC(=O)O)NC(=O)C(Cc3cnc[nH]3)NC(=O)C(Cc3ccccc3)NC(=O)C(C(C)CC)NC(=O)C(CCCN)NC2=O)C(C)CC)CS1 (stereo not drawn) (cyclo(DNK([Ile-Glu-Leu-X1])[Orn]IFH); configuration not given here)
